Assay outcomes: PubChem, several laboratories
The sample as a whole holds a higher share of hits than the screen did.
CD11b adhes inh – inhibitors of human CD11b/CD18 binding to fibrinogen. K562 CD11b/CD18 adhesion to fibrinogen, ATPlite luminescence; Mn2+ added to activate the integrin. AID 1497. actives 0.54% (n = 93,000). inhibition, % at 10 µM;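 active = primary inhibition of 50% or more at 10 µM, then 40% or more on retest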
FAK inh – inhibitors of human focal adhesion kinase; Q05397; biochemical FAK kinase activity assay; AID 727; actives 0.84% (n = 97,000); inhibition, %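 (tested at 7 µM)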; in the data active = inhibition above about 19%;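 also: 0% = DMSO and 100% = reference compound high control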
Mac1 fbg enh – CD11b/CD18-fibrinogen binding enhancement. P05107+P11215. activation, % at 10 µM. actives 0.07% (n = 93,000). K562 CD11b/CD18 adhesion to fibrinogen, ATPlite luminescence;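 active = 10 µM primary screen giving 50% or more activity, confirmed by 40% or more on retest at that dose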
DAT uptake mod – modulates human dopamine transporter uptake under cocaine. Q01959. LLC-PK1 hDAT cells, [14C]-dopamine uptake with cocaine IC80; actives deviate in either direction. B-score at 10 µM. actives 1.3% (n = 110,000). AID 449768;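 active = Z score or B-score, a plate-position-corrected score, falls beyond the plate's 99.7% confidence bounds, in either direction; inactive = both scores lie inside the 99.7% bounds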;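 also: scored against the spread of the other compound wells on the same plate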
Target sequence (Q01959 whole entry, looked up): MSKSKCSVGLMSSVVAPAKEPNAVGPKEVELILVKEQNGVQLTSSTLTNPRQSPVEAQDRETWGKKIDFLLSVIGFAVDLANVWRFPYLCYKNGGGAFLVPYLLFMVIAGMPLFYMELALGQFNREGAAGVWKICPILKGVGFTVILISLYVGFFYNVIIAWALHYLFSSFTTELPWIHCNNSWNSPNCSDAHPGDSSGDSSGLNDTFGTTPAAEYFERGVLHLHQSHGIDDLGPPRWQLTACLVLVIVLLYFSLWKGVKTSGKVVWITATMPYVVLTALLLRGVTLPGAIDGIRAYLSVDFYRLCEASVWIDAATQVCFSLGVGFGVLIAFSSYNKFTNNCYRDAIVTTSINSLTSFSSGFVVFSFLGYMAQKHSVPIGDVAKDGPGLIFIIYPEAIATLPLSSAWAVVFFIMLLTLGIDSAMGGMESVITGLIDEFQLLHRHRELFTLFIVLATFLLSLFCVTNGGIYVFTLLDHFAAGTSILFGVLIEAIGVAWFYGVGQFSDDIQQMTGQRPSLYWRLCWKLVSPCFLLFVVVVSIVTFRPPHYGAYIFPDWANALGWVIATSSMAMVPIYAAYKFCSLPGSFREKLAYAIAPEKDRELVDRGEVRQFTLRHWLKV
D1 mod – allosterically modulates the human D1 dopamine receptor; HEK293 D1, CRE-luciferase, dopamine EC30 potentiation; actives deviate in either direction; B-score at 10 µM; actives 5.9% (n = 58,000); AID 641;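 active = luminescence count or its row- and column-corrected plate score outside the 99.7% band of the plate's sample wells, on either side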
Pyk2 oligo antag – Pyk2 (human) oligomerization antagonism | actives 0.83% (n = 99,000) | Q293 cells, Pyk2 FERM NanoBiT luminescence; hits give low values | z-score (the deposit names both 25 µM and 10 µM) | Q14289;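 active = Z-score of -3 or lower, scaled per plate to the spread of control and sample wells; inactive = z-score above -3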;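 also: negative z-score means lost luminescence so less FERM oligomerization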
The depositor's hits bear a star; · = not tested or not shown.

SMILES	CD11b adhes inh	FAK inh	Mac1 fbg enh	DAT uptake mod	D1 mod	Pyk2 oligo antag
N#CC(c1ccc(F)cc1)c1ccc(C(=O)c2ccc(F)cc2)cc1 (configuration not stated)	87*	0	-5	0.39	·	-1.1
COc1cccc(C(=O)Nc2ccc(C)cc2)c1	7	5	2	1.3	-4.5*	0.33
Cc1ccc(NC(=O)CCNS(=O)(=O)c2cccc3nsnc23)cc1	·	·	·	·	·	0.2
COc1ccc(N(CC(=O)Nc2cccc(C)c2)S(=O)(=O)c2c(C)n[nH]c2C)cc1	·	-2	·	0.0094	·	-2.8
Cc1nc(C(=O)NC2CCCCC2)sc1C1(C)CC(c2cccnc2)=NO1 (configuration not stated)	·	·	·	0.36	·	·
O=[N+]([O-])c1ccc(N2CCCC2)cc1NC(c1ccccc1)c1ccccc1	-1	-3	0	0.2	·	-1.8
N#Cc1cc2c(nc1SCc1ccccc1)CCCCC2	4	2	0	-0.032	·	-0.46
Cc1nc2ccc(-c3ccccc3)cc2o1	30	2	0	0.82*	-0.0071	-0.55
COc1ccc(OC)c(C(c2nnnn2C2CCCC2)N2CCN(c3ccccc3)CC2)c1 (configuration not stated)	-16	·	-4	0.59	-0.97	-3.5*
O=S(=O)(N/N=C\c1ccc2c(c1)OCO2)c1ccc(Cl)cc1	1	-2	8	-0.47	·	1.7
O=C1c2ccccc2S(=O)(=O)c2cc(N3CCc4ccccc4C3)ccc21	·	·	·	0.91	·	·
COC(=O)C1(CCSC)NC(c2ccco2)C2C(=O)N(C)C(=O)C21 (configuration not stated)	3	-4	-2	0.2	-0.22	0.34
c1ccc(-c2nnc(-c3ccccn3)nn2)nc1	·	·	·	·	-5.5*	·
CCOc1ccc(N2C(=O)CC(N3CCN(C(=O)CN4CCCC4)CC3)C2=O)cc1 (configuration not stated)	-4	-5	4	-0.078	·	0.24
O=S1(=O)C=C(SCCN2CCCCC2)c2ccccc21	-8	-7	5	-0.053	0.1	-0.47
C=C(C)COc1ccc(-c2nc(N)nc(C)c2Oc2ccccc2OC)c(O)c1	3	-2	-2	0.18	-0.0098	-2.9
COc1ccccc1NC(=O)CSc1nc2n[nH]c(C)c2c(=N)n1-c1ccccc1Cl	·	21*	·	1.6	·	-2.9
CSc1nnc2c3c4c(sc3c(=O)n(-c3ccccc3)n12)CC(C)(C)OC4	-9	0	-3	0.71	5.9*	1.5
CCOC(=O)CSc1nc2cc(OC)ccc2cc1C#N	5	1	-1	-9.8*	-0.25	0.68
COc1cc(/C=C/C(=O)c2c(O)ccc3c(C)cc(=O)oc23)ccc1O	-2	-4	-1	-0.49	·	-3*
c1ccc(-c2nc(NCCCn3ccnc3)c3oc4ccccc4c3n2)cc1	·	-5	·	3.5*	·	-1.9
Cc1nn(-c2ccc(F)cc2F)c2c1-c1nc(N3CCCC3)ncc1CC2	-4	3	-4	-1.7	-5.9*	-1.4
CC1CCCCN1CCNC(=O)CN1C(=O)COc2ccccc21 (configuration not stated)	3	0	-7	0.29	-3.5*	1.4
COC(=O)c1cc2nc(-c3ccc(OC)cc3)cc(C(F)(F)F)n2n1	5	3	7	-2.2*	1.6	0.57
COc1ccc2nc(NC(=O)C3CCN(S(=O)(=O)c4cnc[nH]4)CC3)sc2c1	1	·	0	2*	-4.9*	0.06
SMILES	CD11b adhes inh	FAK inh	Mac1 fbg enh	DAT uptake mod	D1 mod	Pyk2 oligo antag
CCOc1cc(CN2CCN(CCOCCO)CC2)ccc1OC	-15	-2	1	-2.7*	·	-0.1
Cc1ccc(N(C)C(=O)N2CCN(S(=O)(=O)c3ccc(C)c(C)c3)CC2)cc1	8	1	7	1.4	·	-2.3
COc1ccc(N(Cc2ccccc2)S(=O)(=O)c2cccc(C(=O)NC3=NCCS3)c2)cc1	·	-4	·	1.4	·	-3.3*
CC(=O)c1c(C)oc(C)c1CSCc1ccc(C(=O)O)o1	-38	-1	1	·	-8.1*	0.51
Cc1ccc(NC(=O)NNC(=O)Cn2nc(-c3ccccc3)c(-c3ccccc3)c(C#N)c2=O)cc1	·	4	·	1.8	·	0.01
Cc1cc(C(=O)OCn2nnc3ccccc3c2=O)c(C)n1-c1ccccc1	25	0	5	-0.29	0.94	-3.7*
O=S1(=O)N=C2CCCN2C(c2ccc(F)cc2)N1 (configuration not stated)	-2	-7	4	-0.061	-0.71	0.29
O=C(NC1CCCCC1)c1cccc(Cn2cc(Cl)cn2)c1	1	0	-2	-0.011	·	-0.21
O=C(c1ccccc1)c1cccc(NC(=O)c2ccc(Br)o2)c1	20	-1	-2	-9.7*	·	-2.4
Cc1cc2nc(CCN(C(=S)NCC(C)C)C3CCCC3)[nH]c2cc1C	·	3	·	2.7*	·	-1.8
CCOc1ccc(NC(=O)C(C)Sc2nnnn2C)cc1 (configuration not stated)	-10	-1	2	-0.31	0.97	0.14
Cc1cccc(C)c1Nc1nnc(SCC(=O)c2ccc3c(c2)NC(=O)CO3)s1	·	·	·	·	·	0.5
COc1ccc(-c2c3c(=O)n(C)c(=O)n(C)c3c3nnc4ccccc4n23)cc1	·	1	·	·	-0.71	·
O=C(Nc1ccc(F)cc1)c1ccc(CSc2ccccc2)o1	97*	·	-10	·	·	·
Cc1cccc(Sc2c(C=O)c3ccccc3n2C)c1	·	3	·	-0.19	·	-2.1
Cc1cc(N)n2nc(-c3ccccc3)cc2n1	·	·	·	·	-3.4*	·
O=C(Nc1ccccc1C(=O)O)c1cncc(Br)c1	-17	-3	-2	2.3	·	0.54
Cc1cc(NCCN2CCCCC2)n2c(nc3ccccc32)c1C#N	-1	1	-3	-1.5	-0.27	·
O=C(Nc1ccc(Cl)cc1)NC1CCCC1Cc1ccco1 (configuration not stated)	12	7	-3	-5.7*	-1.6	1.1
c1ccc(-c2n[nH]c3ccccc23)cc1	16	·	-4	0.25	1.4	-1.2
O=[N+]([O-])c1ccc2c(c1)C(N1CCOCC1)/C(=C/COc1ccc(Cl)cc1Cl)O2 (configuration not stated)	2	1	4	-0.58	·	1.2
Cc1c(Cl)c([N+](=O)[O-])nn1CC(=O)NC12CC3CC(CC(C3)C1)C2	-2	8	-1	-1.5	·	-0.41
CC(C)c1ccc(CC(C)C2C3=C(CCCC3=O)OC3=C2C(=O)CCC3)cc1 (configuration not stated)	-34	1	0	0.35	·	-4.2*
CN1CCN(C(=O)c2ccc(CSc3ccc(Cl)cc3)cc2)CC1	76*	·	-2	·	·	·
COc1ccc(-c2oc(NC(=O)CSc3ncn[nH]3)c(C#N)c2-c2ccc(OC)cc2)cc1	0	-6	-4	0.012	·	-4*
CC(=Nc1ccccc1)C1=C(O)COC1=O	-14	-2	-6	-0.33	·	0.67
CSc1nc(NCc2ccco2)c2c3c(sc2n1)CN(C)CC3	·	9	·	0.29	-4*	·
CC(C)c1cc(NCC2CCCO2)n2c(nc3ccccc32)c1C#N (configuration not stated)	5	2	-1	0.045	·	-1.3
CCCC(O)(c1ccc(Cl)cc1)C(CN1CCOCC1)c1ccccc1 (configuration not stated)	-10	-1	0	-2.8*	·	·
